Assay results published in PubChem BioAssay (NCI).
The panel holds about 83,000 compounds, 20% with a hit somewhere; the sample as a whole holds those more often.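 Cell lines were cultured in 96-well plates, exposed to a single compound concentration, and assessed for percent growth 48 hours later.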 Calls of active or inactive are those of the source. How the source made its calls: active means growth percent below 10; inactive means the rest.

Key:
Assay in all cases: NCI-60 one-dose screen, 48 h (100 = growth as untreated, 0 = no growth, -100 = all killed)
Conditions in all cases: 10 µM unless noted
[1] = tested on: SR leukemia
[2] = tested on: RPMI-8226 leukemia
[3] = tested on: OVCAR-8 ovarian
[4] = tested on: OVCAR-5 ovarian
[5] = tested on: OVCAR-4 ovarian
[6] = tested on: SK-OV-3 ovarian
[7] = tested on: IGROV1 ovarian
[8] = tested on: OVCAR-3 ovarian
[9] = tested on: HS 578T breast
[10] = tested on: NCI/ADR-RES ovarian

Measured: growth

CC[C@]12C=CCN3CC[C@]4(C(=C(C(=O)OC)C1)Nc1cc(OC)c([C@@H]5[C@H]6O[C@H]6[C@@]6(CC)CC(C(=O)OC)=C7Nc8cc(OC)ccc8[C@@]78CCN5[C@@H]68)cc14)[C@@H]32
inactive: [2] 24.2% | [3] 53.1% | [4] 93.2% | [5] 59.8% | [6] 116% | [7] 64% | [8] 55.8% | [9] 87.2% | [10] 80.8%
active: [1] 5.93%

Cc1ccc2c(c1)nc(-c1ccccc1)n2CC(=O)N=Nc1c(O)[nH]c2ccc(Cl)cc12
active: [1] -20.7% | [2] -17% | [3] -66.9% | [4] -52.5% | [5] -71.3% | [6] -72.6% | [7] -86% | [8] -70.3% | [9] -32.9% | [10] -73%

COc1cncc(-c2ccc3ncnc(N4CCc5ccc(Cl)cc54)c3c2)c1
active: [1] 3.37% | [2] -21.2% | [7] -63.4% | [10] 1.41%
inactive: [3] 39.4% | [4] 30% | [5] 32% | [6] 27.4% | [8] 55.4% | [9] 20.1%

Cc1ccc(C(=O)Nc2cc(-n3ccnc3C)cc(C(F)(F)F)c2)cc1C#Cc1cnc2cccnn12
active: [1] -17.9% | [2] -14.8% | [4] 7.14% | [6] -0.287% | [7] 4.66% | [9] -25.9% | [10] 4.26%
inactive: [3] 18.5% | [5] 15.6% | [8] 37.8%

COc1cc(CNC(=O)C[C@H](C)CCC=C(C)C)ccc1OCc1cn(-c2ccccc2F)nn1
inactive: [1] 73.4% | [2] 81.8% | [3] 66.5% | [4] 94.9% | [5] 71.4% | [6] 43.6% | [7] 81.9% | [8] 105% | [9] 39.5% | [10] 54.8%

Nc1cc(-c2c[nH]c3ccc(Br)cc23)nc2cc(-c3c[nH]c4ccccc34)nn12
active: [1] 7.93% | [2] 0.137% | [3] -54.1% | [4] -72.7% | [5] -5.21% | [6] -43.6% | [7] -77.1% | [8] -34% | [9] -12.4% | [10] -17.9%

O=C1Nc2cc(-c3ccc(NS(=O)(=O)c4ccc(-c5ccccc5)cc4)cc3)ccc2/C1=C/c1ccc[nH]1
active: [1] -33.1% | [8] -19.4%
inactive: [2] 21.3% | [3] 52.2% | [4] 61.7% | [5] 21.3% | [6] 98.2% | [7] 73% | [9] 59.4% | [10] 62.9%

Oc1cncc(-c2ccc3ncnc(N4CCc5cc(F)c(Cl)cc54)c3c2)c1
inactive: [1] 42.5% | [2] 55.2% | [3] 37.4% | [4] 59.8% | [5] 40.6% | [6] 54.3% | [8] 58% | [9] 18.1% | [10] 61.9%
active: [7] 5.56%

CCCCCCCCCCCCCCCCCC(=O)Nc1ccc(OC)cc1
inactive: [1] 97.7% | [2] 99.6% | [3] 112% | [4] 114% | [5] 113% | [6] 115% | [7] 103% | [8] 119% | [9] 101% | [10] 101%

COc1ccc(N=Nc2c(N)nn3c(N)c(C#N)c(-c4ccccc4)nc23)cc1
active: [3] 8.3% | [5] -13.4% | [8] -6.99% | [9] -0.615% | [10] 6.35%
inactive: [1] 73.8% | [2] 13.8% | [4] 72.8% | [6] 13.1% | [7] 20.8%

Cn1cc(-c2cc(N)n3nc(-c4c[nH]c5ccccc45)cc3n2)c2cc(Cl)ccc21
active: [2] -7.08% | [3] -63.7% | [4] -65.9% | [5] -29.3% | [6] -61.4% | [7] -65.5% | [8] -52.5% | [9] -21.2% | [10] -12.8%
inactive: [1] 20%

COc1ccc(-c2cc(C)nc3[nH]c(=O)sc23)cc1
inactive: [1] 75.5% | [2] 69.4% | [3] 63.5% | [4] 80.4% | [6] 55.9% | [7] 62.5% | [8] 67.1% | [9] 48.2% | [10] 62.4%
active: [5] 2.45%

CCOC(=O)/C(F)=C/C1CC1C1CCN(C(=O)OC(C)(C)C)CC1 (stereo not given)
inactive: [1] 89.6% | [2] 102% | [3] 103% | [4] 111% | [5] 94.8% | [6] 110% | [7] 106% | [8] 111% | [9] 110% | [10] 100%

COc1ccccc1NC(=O)N/N=C/c1c[nH]c2ccccc12
active: [8] -32.1% | [10] -9.65%
inactive: [1] 14.6% | [2] 13.5% | [3] 19.3% | [4] 34.4% | [5] 61.2% | [6] 26.2% | [7] 38.7% | [9] 23.8%

FC(F)(F)c1cc2c(Cl)ncnc2n1CCN1CCOCC1
inactive: [2] 103% | [3] 64.7% | [4] 98.4% | [5] 19.7% | [6] 101% | [8] 38.5% | [9] 95.8% | [10] 81.4%
active: [1] -50.8% | [7] -58.3%

COc1ccc(-c2cc(C(=O)Oc3ccc(C=O)cc3OC)nn2-c2ccc(S(C)(=O)=O)cc2)cc1
inactive: [1] 84.9% | [2] 70.4% | [3] 103% | [4] 125% | [5] 89.7% | [6] 122% | [7] 112% | [8] 93.4% | [9] 112% | [10] 101%

Nc1cc2ccccc2c(=O)n1NC(=O)c1ccc(Br)cc1
inactive: [1] 72.5% | [2] 92.1% | [3] 98.6% | [4] 97.8% | [5] 91% | [6] 115% | [7] 101% | [8] 79.2% | [9] 102% | [10] 93%

COc1cccc2nc(Nc3cccc(NC(=O)c4ccc(CN5CCN(C)CC5)c(C(F)(F)F)c4)c3)ccc12
active: [1] -36.1% | [2] -40.2% | [3] -65.2% | [4] -98% | [5] -82.9% | [6] -81.9% | [7] -87.1% | [8] -36.6% | [9] -21.1% | [10] -89.7%

COc1cccc(NC(=O)c2ccc(NC(=O)CCl)s2)c1
inactive: [3] 10.2% | [4] 47.3% | [5] 94.6% | [8] 35.8% | [9] 65.9% | [10] 22.5%
active: [1] -0.752% | [2] -22.9% | [6] -1.99% | [7] -13.4%

COc1ccc(N=Nc2c(N)nn3c(-c4cc5cc(Br)ccc5oc4=O)ccnc23)cc1
inactive: [1] 28% | [2] 48.5% | [3] 19.5% | [4] 33.4% | [5] 32.2% | [6] 17.4% | [8] 25.3% | [9] 35.4% | [10] 15.5%
active: [7] 6.35%

COc1ccc(-c2nnc3c(/C=C/c4ccc(Br)cc4)nc4ccccc4n23)cc1
active: [1] -19.4%
inactive: [2] 21.2% | [3] 46.1% | [4] 79.7% | [5] 52.9% | [6] 112% | [7] 47.8% | [8] 15.1% | [9] 81.6% | [10] 67.5%

COc1cccc(/C=C/c2nc3ccccc3c(=O)n2CC(=O)Nc2ccccc2)c1
inactive: [1] 90% | [2] 71.3% | [3] 21.9% | [4] 65.9% | [6] 54.2% | [7] 61% | [8] 74.6% | [10] 33%
active: [5] -1.67% | [9] 3.02%

O=c1ccc(Cn2c(C(F)(F)F)cc3c(Cl)ncnc32)c[nH]1
inactive: [2] 81.1% | [4] 126% | [6] 119% | [10] 61.3%
active: [1] -53.9% | [3] 0.681% | [5] -2.63% | [7] -67.4% | [8] -20% | [9] -14.4%

Cc1cnc2ccc(Oc3ccccc3-c3ccccc3)nn12
inactive: [1] 89.3% | [2] 106% | [3] 103% | [4] 111% | [5] 112% | [6] 178% | [7] 105% | [8] 120% | [9] 120% | [10] 104%

COc1ccc(CCC2NCCc3c(Br)c4c(c(OC)c32)OCO4)cc1 (stereo not given)
inactive: [2] 11% | [3] 27.9% | [4] 11.6% | [5] 42.4% | [6] 28.8%
active: [1] -6.62% | [7] 1.92% | [8] 1.09% | [9] 8.95% | [10] -13.9%
